Consider 40 molecules from PubChem BioAssay (NCI).

About 83,000 compounds went through this panel and 20% of them were active in at least one assay; those are over-represented in the sample as a whole.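 Results are percent growth after 48 hours of single-concentration exposure. 100 means growth as in untreated cells, lower positive values show inhibition; negative values down to -100 show cell death.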 Unmarked numbers belong to inactive results. Calls of active or inactive are those of the source.

The subject of this assay is NCI-H226 lung. In words: NCI-60 one-dose screen, 48 h (100 = growth as untreated, 0 = no growth, -100 = all killed). As to conditions: 10 µM unless noted. As for the experimental part: Growth inhibition of the NCI-H226 human Non-Small Cell Lung tumor cell line is measured as a screen for anti-cancer activity. Cells are grown in 96 well plates and exposed to the test compound for 48 hours. Compounds are tested at a single concentration, which is 10^-5 M for most compounds. The reported endpoint is percent growth (GI% or GIPRCNT), where numbers from 0 - 100% represent growth inhibition, and numbers from -100% - 0 represent cell death. For example, a value of 40 represents 60% growth inhibition. A value of 0 means no net growth occurred over the course of the experiment. A value of -40 indicates 40% of cells at the beginning of the experiment died by the end of the experiment. A value of -100 means all cells are dead at the end of the experiment.
NCI-60 Human Tumor Cell Lines Screen was performed using the standard one-dose NCI protocol, which is described in more detail at https://dtp.cancer.gov/discovery_development/nci-60/default.htm.
Compounds with GIPRCNT values below 10 were considered active. Activity score was based on GIPRCNT using the following formula: […]
Score is 0 for GIPRCNT values of 100 or above, 50 for GIPRCNT values of 0, and 100 for GIPRCNT values of -100.
For `CC1=CC(=O)N(c2cccc3c(N4C(=O)C=C(C)C4=O)cccc23)C1=O`, the growth is 100%.

Regarding `Cc1cc(C)c(NC(=O)c2sc3nc4c(cc3c2N)CCCC4)c(C)c1`, the growth is 78.6%.

For `COc1cc(/C=C2\C(=O)N(CC(O)COc3cc(O)c4c(=O)cc(-c5ccccc5)oc4c3)c3ccccc32)cc(OC)c1O` (stereo not given), the growth was 99.7%.

Turning to `COc1ccc2c(c1)C(Br)=C(CCO)C2c1ccccc1` (stereo not given), the growth was 100%.

Consider `COC(=O)[C@]12CC[C@@H](C)[C@H](C)[C@@H]1C1=CC(=O)[C@@H]3[C@@]4(C)C[C@@H](OC(C)=O)[C@H](OC(C)=O)[C@@](C)(COC(C)=O)[C@@H]4C(=O)C[C@@]3(C)[C@]1(C)CC2`, for which the growth was 41.8%.

Turning to `COc1ccc(NC(=O)c2ccoc2COc2ccccc2)cc1`, the growth was 98.8%.

In the case of `O=Cc1nc2ccccc2[nH]1`, the growth is 97.6%.

Consider `COc1ccc(/C=C/C(=O)c2ccc([N+](=O)[O-])cc2)cc1`, for which the growth was 102%.

With `COc1ccc(-c2nc3ncccn3c2-c2nc3ccc(Br)cc3[nH]2)cc1`, the growth is 93.5%.

As to `O=C1c2cc3c(cc2-c2c1c1ccc(F)cc1c(=O)n2CCCN1CCOCC1)OCO3`, the growth is 20.4%.

As for `Cc1nn(-c2ccc(Br)cc2)c2nc3[nH]c(=O)[nH]c(=O)c3nc12`, the growth was 103%.

As for `O=C(O)/C(=C/c1ccc(O)cc1)c1ccccc1`, the growth is 100%.

As to `C#CCN=C[C@]12CC[C@@H](C(=C)C)[C@@H]1[C@H]1CC[C@@H]3[C@@]4(C)CCC(=O)C(C)(C)[C@@H]4CC[C@@]3(C)[C@]1(C)CC2`, the growth was 73.2%.

As for `COc1cc(/C=C/c2cc(/C=C/c3ccc(O)c(OC)c3)n(-c3ccccc3)c(=O)n2)ccc1O`, the growth is 80.2%.

In the case of `CCN1CCN(C(=O)[C@@]2(C)CC[C@]3(C)CC[C@]4(C)C(=CC(=O)[C@@H]5[C@@]6(C)CC[C@H](OCCC#N)C(C)(C)[C@@H]6CC[C@]54C)[C@@H]3C2)CC1`, the growth was 89.9%.

Consider `O=C1C(Cl)=C(Nc2ccc(S(=O)(=O)c3ccc(NC4=C(Cl)C(=O)c5ccccc5C4=O)cc3)cc2)C(=O)c2ccccc21`, for which the growth was 91.2%.

`C=C(C)[C@@H]1CC[C@]2(CN)CC[C@]3(C)[C@H](CC[C@@H]4[C@@](C)(CCCN)[C@H](C(=C)C)CC[C@]43C)[C@@H]12`: the growth is 90.6%.

As for `Nc1nc2c3ccncc3cc(-c3cccc(Cl)c3)c2c2cnccc12`, the growth is 33.1%.

Turning to `c1ccc(CN2C(c3ccccc3)=Nc3ccccc3C2c2c[nH]c3ccccc23)cc1` (stereo not given), the growth is 59.3%.

Regarding `O=C(O)c1cccc2c1C(=O)N(c1ccc3c(c1)Cc1ccccc1-3)C2=O`, the growth was 111%.

Turning to `Cc1cc(N2CCOCC2)nc(N(CCCNc2ccnc3cc(Cl)ccc23)Cc2ccco2)n1`, the growth was 74.7%.

As for `CN1CCN(CC#CCn2c3c(c4ccccc42)C[C@]2(C)[C@H]4CC[C@@H]5[C@H]6[C@H]7OC(=O)[C@@]6(CCC7(C)C)CC[C@@]5(C)[C@]4(C)CC[C@H]2C3(C)C)CC1`, the growth was 91.6%.

Consider `COC(=O)[C@]12CC[C@@H](C)[C@H](C)[C@@H]1C1=CC[C@@H]3[C@@]4(C)C[C@@H](OC(C)=O)[C@H](O)[C@@](C)(CO)[C@@H]4[C@H](O)C[C@@]3(C)[C@]1(C)CC2`, for which the growth was -48.6% (active).

`N#CCCCCCn1c2ccccc2c2c3[nH]c(=O)[nH]c(=O)c3c3c4ccccc4n(CCCCCC#N)c3c21`: the growth was 65.8%.

For `O=C(CCCCCn1c2ccccc2c2c3c(c4c5ccccc5[nH]c4c21)C(=O)N(O)C3=O)N1CCOCC1`, the growth was 19.1%.

Take `CN1CCN(c2ccc3nc(-c4[nH]ncc4Nc4ncnc5[nH]ccc45)[nH]c3c2)CC1`: the growth is -10.2% (active).

Regarding `OCC12CCCC(CO)(COC1)C2O` (stereo not given), the growth was 99.8%.

As to `Nc1c(Cl)cc(N=Nc2ccccc2)cc1Cl`, the growth was 55.2%.

On to `Cc1ccc(S(=O)(=O)Nc2ccc(-c3cc(-c4cccc(F)c4)c(C#N)c(N)n3)cc2)cc1`, for which the growth was 36.7%.

In the case of `Cn1cc(-c2nc(-c3c[nH]c4ncccc34)cs2)c2cc(Cl)ccc21`, the growth is 81.8%.

Take `O=C1CCCC=CC[C@H]2C=C(Cl)C(=O)C2=CC[C@H](CCCCC(F)(F)F)OC(=O)CCCC=CC[C@H]2C=C(Cl)C(=O)C2=CC[C@H](CCCCC(F)(F)F)OC(=O)CCCC=CC[C@H]2C=C(Cl)C(=O)C2=CC[C@H](CCCCC(F)(F)F)O1`: the growth was 113% [6.25 µM].

In the case of `Oc1ccc(CCC2CCCC(CCc3ccc(OCCF)cc3)N2)cc1` (stereo not given), the growth was 99.3%.

Turning to `CC(C)(C)c1cc(-n2c(-c3ccc(Cl)cc3)nc3cc(C(=O)Nc4ccc(Cl)cc4)ccc32)n[nH]1`, the growth is 73.9%.

As for `COc1ccc2nc(-c3c(-c4ccccc4)nc4ncccn34)[nH]c2c1`, the growth is 106%.

Consider `COc1ccc(C(=O)/C=C/c2cc(-c3cc(OC)c(OC)c(OC)c3)n[nH]2)cc1OC`, for which the growth is 20.8%.

Turning to `C=C(C)[C@@H]1CC[C@]2(CN)CC[C@]3(C)[C@H](CC[C@@H]4[C@@]5(C)CCC(=O)NC(C)(C)[C@@H]5CC[C@]43C)[C@@H]12`, the growth was 88.1%.

With `CCCCCCCC(=O)SCC/C=C/[C@@H]1CC(=O)NCc2cccc(n2)CN(Cc2ccc3ccccc3c2)CC(=O)N[C@@H](C(C)C)C(=O)O1`, the growth was 67.5%.

For `Cn1cnc2c1c(=O)n(CCC(=O)Nc1ccc(F)cc1)c(=O)n2C`, the growth was 106%.

As for `COc1cnc2c(c1)C(=O)c1c-2n(CCCN2CCN(CCO)CC2)c(=O)c2cc([N+](=O)[O-])ccc12`, the growth was 64%.

On to `COC(=O)[C@]12CC[C@@H](C)[C@H](C)[C@@H]1C1=CC[C@@H]3[C@@](C)(CC#N)C4=C(C[C@@]3(C)[C@]1(C)CC2)OC[C@]4(C)C=O`, for which the growth was -37% (active).
